Coupling enz: inhibits coupling enzyme system, counter-screen for aldolase hits. coupling enzyme system counterscreen, AmpLite Red fluorescence. activity change, negative = inhibition, % at 58.2 µM, hits read low. actives 0.67% (n = 290,000); in the data active means activity change below about -30%
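Counterscreen of the coupled detection system alone, without aldolase: glyceraldehyde-3-phosphate coupling enzymes plus AmpLite Red readout. Compounds at 57.5 uM final, 10 min RT preincubation, 20 min RT reaction, fluorescence 525/598 nm.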
Sfp PPTase inh: blocks B. subtilis Sfp PPTase activity; Q9F4F7; Biochemical Sfp PPTase activity, qHTS; Potency, µM, for inactives: largest response in the series, negative = inhibition, hits mostly inhibitors; actives 3.5% (n = 310,000); AID 1490;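 further: the enzyme is Sfp with the accession as filed and its product quenches rhodamine fluorescence; potency means the concentration at half of the fitted maximal effect; 0% = enzyme reaction without inhibitor and -100% = no enzyme wells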
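Compounds were incubated with enzyme (final 15 nM) for 15 min at room temperature before substrate addition started the reaction. Fluorescence at 525 nm excitation, 598 nm emission was recorded immediately and after 30 minutes.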
Tau fibril ThT: inhibitors of human tau fibril formation, thioflavin T binding; P10636; recombinant tau K18 P301L, heparin-induced fibrillization, ThT fluorescence; Potency, µM (top dose mostly 57.4 µM), without a hit: top-dose activity, negative = inhibition, most hits filed as inhibitors; actives 2.1% (n = 270,000); further: potency means the concentration at half of the fitted maximal effect; nearly all actives have a fitted effect of over 55% in size
Target sequence (P10636 561-689 P618L limits assumed): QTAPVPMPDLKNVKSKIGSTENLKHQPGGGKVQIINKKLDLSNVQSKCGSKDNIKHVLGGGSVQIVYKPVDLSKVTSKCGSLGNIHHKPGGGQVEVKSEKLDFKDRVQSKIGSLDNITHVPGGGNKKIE
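In this qHTS, human K18 P301L tau is incubated with compound and heparin for 6 hr at 37 C, and Thioflavin T fluorescence then reports fibril load.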
JMJD2E inh: JMJD2E (human) inhibition | B2RXH2 | Potency, µM (titrated, usually from 57.1 µM), without a hit: top-dose activity change, negative = inhibition, most hits filed as inhibitors | actives 1.6% (n = 230,000) | JMJD2E catalytic domain, FDH-coupled NADH fluorescence (FDH is formaldehyde dehydrogenase) | AID 2147; active means well fitted inhibition curve with a large enough effect, not every such curve was filed as active; inconclusive means small, poorly fitted or top-dose-only effect, or another doubt; inactive means no such curve, though single readings can be large or run the other way;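 further: potency means the concentration at half of the fitted maximal effect; 0% = wells with enzyme and -100% = buffer wells without enzyme; nearly all actives have a fitted effect of over 50% in size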
Target sequence (B2RXH2 1-337 limits assumed): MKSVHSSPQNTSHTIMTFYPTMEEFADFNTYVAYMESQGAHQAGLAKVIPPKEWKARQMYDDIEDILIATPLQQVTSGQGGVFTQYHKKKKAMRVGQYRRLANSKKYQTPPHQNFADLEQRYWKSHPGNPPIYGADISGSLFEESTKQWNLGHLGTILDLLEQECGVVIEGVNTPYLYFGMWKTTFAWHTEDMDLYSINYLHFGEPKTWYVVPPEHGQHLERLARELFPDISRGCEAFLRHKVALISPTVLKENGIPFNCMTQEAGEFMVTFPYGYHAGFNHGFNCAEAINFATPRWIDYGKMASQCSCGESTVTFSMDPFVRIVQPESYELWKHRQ
Tau FP inhib: blocks human tau fibril formation measured by polarization. K18 P301L tau heparin fibrillization, Alexa594 FP, 6 h. Potency, µM (series often up to 57.7 µM), without a hit: at the highest dose activity, negative = inhibition, hits mostly inhibitors. actives 0.39% (n = 280,000); further: potency means the concentration at half of the fitted maximal effect; nearly all actives have a fitted effect of over 55% in size
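Quantitative HTS format: compounds meet 15 uM recombinant K18 P301L tau and Alexa 594-tau tracer in 100 mM sodium acetate pH 7; 20 uM heparin triggers fibrillization at 37 C over 6 hr; FP gives the signal.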
Tau fluor cs: counter-screen for tau fibril formation inhibitors; actives 0.93% (n = 280,000); tau K18 P301L Alexa594 fluorescence, heparin fibrillization; AID 1463; Potency, µM (series often up to 57.7 µM), inactives show top-dose activity change, negative = decrease; further: potency means the concentration at half of the fitted maximal effect; nearly all actives have a fitted effect of over 55% in size
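Human tau K18 P301L (15 uM unlabeled, 0.24 uM Alexa 594-labeled) in 100 mM sodium acetate pH 7 with 20 uM heparin, 6 hr at 37 C. ThT 30 uM added, 1 hr ambient; Alexa 594 FP and total fluorescence read at 555/632 nm.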
The depositor's hits bear a star; [ ] = remark or other dose. Rows were chosen to be rich in hits. Some 5.3% of all compounds tested hit in one or more screens of this group. Unless noted, the call rests on the fitted dose curve; in most records, active means well fitted curve in the direction sought with a large enough effect; inconclusive means small, poorly fitted or top-dose-only effect, or another doubt; inactive means no such curve, though single readings can be large; an effect the other way counts as inactive or inconclusive. Unless noted, on the % scale 0 is the no-effect control and ±100 the full control effect.

What do the screens show for `CCN1CCCC1Cn1c(-c2ccccc2)nc2c(N3CCOCC3)nc(C)nc21` (stereo not given)?
Coupling enz: 3; Sfp PPTase inh: 22%; Tau fibril ThT: 5%; JMJD2E inh: inconclusive; Tau FP inhib: -2%; Tau fluor cs: -3%

How did Cc1ccc(-c2[nH]c3ccccc3c2SCCNC(=O)c2ccc(S(=O)(=O)N(C)C)cc2)cc1 do in these assays?
Tau fibril ThT: -2%; Tau FP inhib: 8%; Tau fluor cs: inconclusive

What do the screens show for `O=C(O)/C(=C\c1ccco1)NC(=O)c1cccc2ccccc12`?
Coupling enz: 0; Sfp PPTase inh: 79µM*; Tau fibril ThT: -10%; JMJD2E inh: -8%; Tau FP inhib: 7%; Tau fluor cs: 4%

How did NC(=S)NNc1cccc(Cl)c1 do in these assays?
Coupling enz: -5; Sfp PPTase inh: 40µM*; Tau fibril ThT: inconclusive; JMJD2E inh: -7%; Tau FP inhib: inconclusive; Tau fluor cs: -19%

How did Cc1ccc(CNC(=O)c2ccc3c(c2)N(Cc2cccc(C)c2)C(=O)CS3)cc1 do in these assays?
Tau fibril ThT: 12%; Tau FP inhib: -6%; Tau fluor cs: -15%

How did Nn1c(-c2cccc(Br)c2)n[nH]c1=S do in these assays?
Coupling enz: 0; Sfp PPTase inh: inconclusive; Tau fibril ThT: -8%; JMJD2E inh: inconclusive; Tau FP inhib: 3%; Tau fluor cs: 5%

What do the screens show for `CCN(CC)CCC(c1ccc(N(C)C)cc1)c1c(OC)cc(OC)c2c(-c3ccccc3)cc(=O)oc12` (stereo not given)?
Coupling enz: 0; Sfp PPTase inh: 56µM*; Tau fibril ThT: -10%; JMJD2E inh: -1%; Tau FP inhib: 3%; Tau fluor cs: -9%

Results for CC(C)c1cccc2c([Si](C)(C)C)c3c(nc12)-c1cccc(=O)n1C3 ?
Coupling enz: -2; Sfp PPTase inh: 45µM*; Tau fibril ThT: inconclusive; JMJD2E inh: inconclusive; Tau FP inhib: -14%; Tau fluor cs: -29%

How did COc1ccccc1-c1noc(CCC(=O)Nc2ccccc2Cl)n1 do in these assays?
Coupling enz: -3; Sfp PPTase inh: 10µM*; Tau fibril ThT: -14%; JMJD2E inh: -24%; Tau FP inhib: 1%; Tau fluor cs: -13%

Results for Cc1ccc(NC(=O)CC2SC3=NCCN3C2=O)cc1 (stereo not given) ?
Coupling enz: 1; Sfp PPTase inh: 71µM*; Tau fibril ThT: -17%; JMJD2E inh: 2%; Tau FP inhib: -3%; Tau fluor cs: -3%

How did COCCNC(=O)/C(C#N)=C/c1ccc(N2CCOCC2)o1 do in these assays?
Coupling enz: 0; Sfp PPTase inh: -11%; Tau fibril ThT: inconclusive; JMJD2E inh: inconclusive; Tau FP inhib: -1%; Tau fluor cs: -12%

How did O=C1c2ccccc2N2C(=O)c3ccccc3C2N1Cc1ccco1 (stereo not given) do in these assays?
Coupling enz: 13; Sfp PPTase inh: 50µM*; Tau fibril ThT: -11%; JMJD2E inh: -24%; Tau FP inhib: -4%; Tau fluor cs: -17%

Results for Nc1ccc(N2CCN(c3ncc(C(F)(F)F)cc3Cl)CC2)c(C(F)(F)F)c1 ?
Tau fibril ThT: 20µM*; Tau FP inhib: inconclusive; Tau fluor cs: 10µM*[quencher]

What do the screens show for `CCOc1ccccc1NC(=O)c1c(NC(=O)Cc2ccc(OC)cc2)sc2c1CCC2`?
Tau fibril ThT: 5%; Tau FP inhib: -5%; Tau fluor cs: -2%

How did Cn1cccc1/C=N/N1CCN(c2ccccc2)CC1 do in these assays?
Coupling enz: 2; Sfp PPTase inh: 28µM*; Tau fibril ThT: inconclusive; JMJD2E inh: inconclusive; Tau FP inhib: 3%; Tau fluor cs: -17%

Results for CCOC1=NN(c2ccc(Cl)cc2)C(=O)/C1=C\N(C)C ?
Coupling enz: 7; Sfp PPTase inh: 21%; Tau fibril ThT: -4%; JMJD2E inh: -5%; Tau FP inhib: 9%; Tau fluor cs: -2%

Results for CCOC(=O)C1CCCN(Cc2cc(Br)ccc2OC)C1 (stereo not given) ?
Coupling enz: -2; Sfp PPTase inh: inconclusive; Tau fibril ThT: -4%; JMJD2E inh: inconclusive; Tau FP inhib: 4%; Tau fluor cs: 3%

How did Cc1ccc(-c2ccc(C(=O)Nc3ccccc3)o2)c2ccccc12 do in these assays?
Coupling enz: -14; Sfp PPTase inh: 40µM*; Tau fibril ThT: inconclusive; JMJD2E inh: -5%; Tau FP inhib: -14%; Tau fluor cs: -29%

What do the screens show for `CC(C)C(=O)Nc1ccc(N2CCCC2)cc1`?
Coupling enz: -32*; Sfp PPTase inh: 79µM*; Tau fibril ThT: inconclusive; JMJD2E inh: -28%; Tau FP inhib: 2%; Tau fluor cs: -30%

How did COc1ccc(O)c(/C=N/NC(=S)Nc2cccc(S(=O)(=O)N(C)C)c2)c1 do in these assays?
Coupling enz: 3; Sfp PPTase inh: -8%; Tau fibril ThT: inconclusive; JMJD2E inh: -6%; Tau FP inhib: inconclusive; Tau fluor cs: inconclusive

Results for Cc1nc2ccccc2c(=O)n1/N=C/c1ccc([N+](=O)[O-])o1 ?
Coupling enz: -12; Sfp PPTase inh: 14%; Tau fibril ThT: 28µM*; JMJD2E inh: -27%; Tau FP inhib: inconclusive; Tau fluor cs: inconclusive

How did CC1=NNC(=O)/C1=C\c1cn(-c2ccccc2)nc1-c1ccc(F)cc1 do in these assays?
Coupling enz: -6; Sfp PPTase inh: 9%; Tau fibril ThT: 20µM*; JMJD2E inh: inconclusive; Tau FP inhib: 5%; Tau fluor cs: -23%

Results for S=C(c1ccc(-c2ccc(Cl)cc2)o1)N1CCCCC1 ?
Coupling enz: 0; Sfp PPTase inh: 20µM*; Tau fibril ThT: inconclusive; JMJD2E inh: -5%; Tau FP inhib: -3%; Tau fluor cs: -15%

How did NC(=S)Cc1nc(-c2ccccc2)cs1 do in these assays?
Coupling enz: 0; Sfp PPTase inh: 56µM*; Tau fibril ThT: 20µM*; JMJD2E inh: -1%; Tau FP inhib: inconclusive; Tau fluor cs: inconclusive

How did CCC(=O)N1CCc2cc(S(=O)(=O)NCCC(=O)Nc3cc(C)ccc3OC)ccc21 do in these assays?
Tau fibril ThT: -3%; Tau FP inhib: -9%; Tau fluor cs: -11%

How did COc1ccc(C2C(C(=O)c3ccco3)=C(O)C(=O)N2c2nnc(C)s2)cc1 (stereo not given) do in these assays?
Coupling enz: 0; Sfp PPTase inh: 10µM*; Tau fibril ThT: -18%; JMJD2E inh: -11%; Tau FP inhib: -5%; Tau fluor cs: 2%

How did COc1ccc2c([N+](=O)[O-])c(Cl)[nH]c2c1 do in these assays?
Coupling enz: -32*; Sfp PPTase inh: -12%; Tau fibril ThT: 28µM*; JMJD2E inh: 16µM*; Tau FP inhib: inconclusive; Tau fluor cs: inconclusive

Bioassay records as filed in PubChem.
